Test results taken from PubChem BioAssay.
Results filed as inconclusive are left out. The source made the active and inactive calls. Cut-off read from the data, not from the text of the source, unless noted: active = percent of DMSO control GFP below about 86%; inactive = the rest, inconclusive results apart.

Key:
[1] = rapamycin-like changes in RPL19A-GFP expression – cell-based, S. cerevisiae, multiplex flow cytometry, primary screen (AID 1862);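 note: lower values mimic rapamycin by blocking the RPL19A rise seen in DMSO cells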; conditions: S. cerevisiae RPL19A-GFP strain, flow cytometry fluorescence, 3 h; at 10 µM; stronger effect = lower value
[2] = TOR pathway GLN3 branch reporter MEP2-GFP changes – S. cerevisiae, multiplex flow cytometry, primary screen (AID 1867;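 active = GFP response, as percent of the DMSO control, above the screen-wide mean plus 3 SD, about 139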;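 note: median GFP channel fluorescence of barcode-gated MEP2-GFP cells measured by flow cytometry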); conditions: S. cerevisiae MEP2-GFP strain, 3 h, at 10 µM, stronger effect = higher value, 100% means same as DMSO wells
[3] = TOR pathway RTG branch CIT2 reporter changes – S. cerevisiae, GFP fusion, multiplex flow cytometry, primary screen (AID 1870;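 active = percent response above a set limit, the screen-wide mean plus 3 SD, cut at about 130% in these data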;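 note: barcoded CIT2-GFP strain pooled with four other GFP strains with rapamycin as positive control; median GFP fluorescence per well over plate mean of DMSO wells so 100% = DMSO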); conditions: S. cerevisiae CIT2-GFP expression, 3 h, at 10 µM, stronger effect = higher value
[4] = TOR pathway LAP4-GFP level changes – S. cerevisiae, multiplex flow cytometry, primary screen (AID 1873;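 active = GFP signal, as percent of the solvent control, above the screen mean plus 3 SD, about 149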); conditions: S. cerevisiae LAP4-GFP expression, 3 h, at 10 µM, stronger effect = higher value
[5] = yeast AGP1-GFP level changes, GLN3 branch – cell-based, multiplex flow cytometry, S. cerevisiae, primary screen (AID 1887;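 active = GFP signal above the screen-wide mean plus 3 SD, that is over about 124.5% of the solvent control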;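 note: AGP1-GFP fusion strain of S. cerevisiae within a five-strain barcoded multiplex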); conditions: 3 h, at 10 µM, stronger effect = higher value
[6] = reduced mouse 2C T cell binding to pMHC/ICAM-1 vesicles – MLPCN validation set, flow cytometry, LFA-1/ICAM-1 modulator project, pilot screen (AID 2523;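 active = response below a set limit, under 55% cells CD8-positive and vesicle-bound, and CD8 cells' 90th-percentile brightness under 279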;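 for vesicle binding response: mean PE anti-B7-1 fluorescence of CD8+ cells relative to row control; 100% = QL9-loaded vesicles with DMSO vehicle in the same plate row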); conditions: 2C mouse CD8+ T cells, at 7 µM, stronger effect = lower value; double positive events: measured here: CD8+/vesicle+ event percentage
[7] = molecular target: Integrin beta-1 (Homo sapiens) + Integrin alpha-4 (Homo sapiens) (UniProt P13612+P05556); experiment: alpha4beta1 integrin LIBS antibody binding reduction – U937 cells, HUTS-21 mAb, flow cytometry, validation set, VLA-4 allosteric modulator project, pilot screen (AID 2674;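 active = inhibition above 50%, about 3 SD of the validation set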;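 note: antibody binding induced by the VLA-4 ligand LDV present at three times its Kd; 0% = LDV ligand with antibody and no compound and 100% = antibody without LDV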); conditions: HUTS-21 LIBS mAb binding, at 6.7 µM, stronger effect = higher value, binding induced by LDV ligand
[8] = calorie-restriction mimetic ROS inhibitors, yeast – validation compound set, pilot screen (AID 2706;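 active = superoxide response below 65% of plate, a cut near 3 SD across the whole screen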;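 note: yeast exposed to compound for one week at 30 degrees C before staining; 100% = mean of all compound wells on the same plate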); conditions: S. cerevisiae aging, superoxide DHE fluorescence; at 10 µM; stronger effect = lower value
[9] = molecular target: Beta-adrenergic receptor kinase 1 (Homo sapiens) (UniProt P25098); experiment: GRK2 binders displacing RNA aptamer, biochemical, validation, human GRK2, bead flow cytometry (AID 488806;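 active = aptamer binding inhibition above 30%, about 3 SD of noise from non-fluorescent compounds; inactive = inhibition at or below 30%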); conditions: bead-bound GRK2, FAM-aptamer displacement, at 10 µM, stronger effect = higher value
[10] = molecular target: Beta-2 adrenergic receptor (Homo sapiens) (UniProt P07550); experiment: agonist-induced loss of surface beta2AR – cell-based, FAP fluorogen, flow cytometry, validation set, pilot screen (AID 504459;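 active = percent response above 42, roughly 3 SD of non-fluorescent test compounds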;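 note: agonist-driven loss of surface beta2AR via internalization measured by FAP dye flow cytometry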); conditions: Am2.2-beta2AR cells, at 10 µM, stronger effect = higher value
[11] = molecular target: AP-2 complex subunit beta (Homo sapiens) (UniProt P63010); experiment: beta-arrestin/AP2 interaction blockers – biochemical, validation set, GST-AP2 beads, flow cytometry, pilot screen (AID 504541;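 active = inhibition above 54%, about 3 SD of non-fluorescent compounds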;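 note: AP2 carries R879A mutation and is captured from E. coli lysate; bead-bound FITC arrestin peptide fluorescence measuring arrestin peptide binding to AP2; 0% = DMSO wells and 100% = excess unlabeled arrestin peptide control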); conditions: FITC arrestin peptide, at 10 µM, stronger effect = higher value, AP2 beta2 appendage fragment, R879A mutant
[12] = cytosolic pH regulators acting via V-ATPase – S. cerevisiae, pHLuorin, HTS validation (AID 504600; in the data active = response above about 15%;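 note: plate controls were DMSO for no effect and reference compound for full effect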); conditions: V-ATPase proton transport, at 10 µM, stronger effect = higher value
[13] = test system: anti-desmoglein-3 scFv antibody binding to human DSG3; experiment: blockers of pathogenic pemphigus antibody–desmoglein-3 binding – biochemical, validation compound set, bead-based, flow cytometry, pilot screen (AID 588368;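 active = binding below the plate cutoff, the plate median minus 3 SD, with a reading above zero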;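 note: signal is the median channel fluorescence of bead-bound GFP antibody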); conditions: Protein G beads, DSG3-Fc, scFv-GFP binding, at 10 µM, stronger effect = lower value
[14] = Nile Red efflux blockade in pump-expressing yeast – validation compound set, multiplex, phenotypic, pilot screen (AID 588506;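 active = efflux inhibition above 0.42, the validation set average plus 4 SD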;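 note: Nile Red retained in cells so higher fluorescence means more efflux inhibition; 0 = negative control wells and 1 = enniatin B 25 µM full block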); conditions: S. cerevisiae pump-expressing triplex, Nile Red efflux flow cytometry; at 10 µM; stronger effect = higher value; the pumps come from Candida albicans
[15] = molecular target: ATP-binding cassette sub-family B member 6 (Homo sapiens) (UniProt Q9NP58); experiment: blockers of ABCB6-driven porphyrin uptake – K562-ABCB6 cells, flow cytometry, validation set, pilot screen (AID 588550;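 active = inhibition above the screen-wide mean plus 3 SD, about 51%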;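 note: 0% = DMSO wells and 100% = benzethonium chloride 70 µM positive control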); conditions: K562-ABCB6 porphyrin accumulation, 1 h, at 10 µM, stronger effect = higher value
[16] = AML differentiation inducers, ER-HoxA9 marrow cells – cell-based, GFP/MAC1 double positive, flow cytometry, validation set, primary screen (AID 588685;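 active = differentiation response of at least 50%, scaled between solvent and reference control, from cells with both markers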;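 note: compound exposure lasts four days before antibody staining and flow analysis; 0% = DMSO wells and 100% = 5 µM fulvestrant positive control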); conditions: stronger effect = higher value, normalized: vehicle 0, fulvestrant 100

Chain of AP-2 complex subunit beta (Homo sapiens) (P63010 whole entry, looked up, the tested form may be a part, one chain of several): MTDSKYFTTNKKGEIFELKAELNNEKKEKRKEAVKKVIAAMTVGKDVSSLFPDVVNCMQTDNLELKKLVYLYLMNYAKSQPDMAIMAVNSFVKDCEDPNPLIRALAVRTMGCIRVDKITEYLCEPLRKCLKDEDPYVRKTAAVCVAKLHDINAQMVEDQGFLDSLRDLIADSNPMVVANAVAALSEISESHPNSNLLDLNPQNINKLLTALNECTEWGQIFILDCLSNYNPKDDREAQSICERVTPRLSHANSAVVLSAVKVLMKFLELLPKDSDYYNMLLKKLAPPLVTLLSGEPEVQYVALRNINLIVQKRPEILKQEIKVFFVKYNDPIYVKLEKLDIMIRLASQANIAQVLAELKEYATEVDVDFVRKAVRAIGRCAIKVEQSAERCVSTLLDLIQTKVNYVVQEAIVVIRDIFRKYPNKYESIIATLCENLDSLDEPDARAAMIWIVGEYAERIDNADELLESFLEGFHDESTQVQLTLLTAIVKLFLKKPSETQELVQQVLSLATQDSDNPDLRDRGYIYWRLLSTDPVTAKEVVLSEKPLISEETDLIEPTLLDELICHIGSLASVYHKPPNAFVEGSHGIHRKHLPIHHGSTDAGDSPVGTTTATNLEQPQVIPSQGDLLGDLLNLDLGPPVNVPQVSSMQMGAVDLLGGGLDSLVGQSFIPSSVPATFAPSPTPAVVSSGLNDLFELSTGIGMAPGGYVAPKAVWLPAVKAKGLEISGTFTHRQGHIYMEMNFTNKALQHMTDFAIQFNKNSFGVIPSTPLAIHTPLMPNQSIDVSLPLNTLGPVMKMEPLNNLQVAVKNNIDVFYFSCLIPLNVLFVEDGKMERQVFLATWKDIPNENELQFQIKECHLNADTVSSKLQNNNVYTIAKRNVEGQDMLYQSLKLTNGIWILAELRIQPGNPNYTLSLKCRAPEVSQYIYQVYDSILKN
Chain of Integrin beta-1 (Homo sapiens) + Integrin alpha-4 (Homo sapiens) (P05556 whole entry, looked up): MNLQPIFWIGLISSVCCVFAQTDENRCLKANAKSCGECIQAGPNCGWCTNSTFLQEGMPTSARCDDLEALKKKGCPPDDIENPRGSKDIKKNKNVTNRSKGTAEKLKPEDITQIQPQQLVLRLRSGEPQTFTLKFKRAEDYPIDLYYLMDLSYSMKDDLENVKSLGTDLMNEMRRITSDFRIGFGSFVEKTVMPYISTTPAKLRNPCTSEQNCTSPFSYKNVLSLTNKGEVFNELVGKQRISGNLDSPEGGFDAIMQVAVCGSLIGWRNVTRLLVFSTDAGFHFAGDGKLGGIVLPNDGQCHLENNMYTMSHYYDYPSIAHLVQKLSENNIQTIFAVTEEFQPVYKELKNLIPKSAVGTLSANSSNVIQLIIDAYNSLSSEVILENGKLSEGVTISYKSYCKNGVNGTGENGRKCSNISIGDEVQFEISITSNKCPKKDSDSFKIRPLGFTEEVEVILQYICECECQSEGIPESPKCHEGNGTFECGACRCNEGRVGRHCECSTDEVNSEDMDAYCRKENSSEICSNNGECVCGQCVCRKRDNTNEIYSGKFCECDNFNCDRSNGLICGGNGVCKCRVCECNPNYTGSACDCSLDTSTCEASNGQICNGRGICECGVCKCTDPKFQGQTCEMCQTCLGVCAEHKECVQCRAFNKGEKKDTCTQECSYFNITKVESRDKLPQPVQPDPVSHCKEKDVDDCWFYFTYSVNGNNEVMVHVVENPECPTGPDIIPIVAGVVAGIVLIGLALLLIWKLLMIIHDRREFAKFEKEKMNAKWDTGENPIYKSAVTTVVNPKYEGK
Chain of Integrin beta-1 (Homo sapiens) + Integrin alpha-4 (Homo sapiens) (P13612 whole entry, looked up): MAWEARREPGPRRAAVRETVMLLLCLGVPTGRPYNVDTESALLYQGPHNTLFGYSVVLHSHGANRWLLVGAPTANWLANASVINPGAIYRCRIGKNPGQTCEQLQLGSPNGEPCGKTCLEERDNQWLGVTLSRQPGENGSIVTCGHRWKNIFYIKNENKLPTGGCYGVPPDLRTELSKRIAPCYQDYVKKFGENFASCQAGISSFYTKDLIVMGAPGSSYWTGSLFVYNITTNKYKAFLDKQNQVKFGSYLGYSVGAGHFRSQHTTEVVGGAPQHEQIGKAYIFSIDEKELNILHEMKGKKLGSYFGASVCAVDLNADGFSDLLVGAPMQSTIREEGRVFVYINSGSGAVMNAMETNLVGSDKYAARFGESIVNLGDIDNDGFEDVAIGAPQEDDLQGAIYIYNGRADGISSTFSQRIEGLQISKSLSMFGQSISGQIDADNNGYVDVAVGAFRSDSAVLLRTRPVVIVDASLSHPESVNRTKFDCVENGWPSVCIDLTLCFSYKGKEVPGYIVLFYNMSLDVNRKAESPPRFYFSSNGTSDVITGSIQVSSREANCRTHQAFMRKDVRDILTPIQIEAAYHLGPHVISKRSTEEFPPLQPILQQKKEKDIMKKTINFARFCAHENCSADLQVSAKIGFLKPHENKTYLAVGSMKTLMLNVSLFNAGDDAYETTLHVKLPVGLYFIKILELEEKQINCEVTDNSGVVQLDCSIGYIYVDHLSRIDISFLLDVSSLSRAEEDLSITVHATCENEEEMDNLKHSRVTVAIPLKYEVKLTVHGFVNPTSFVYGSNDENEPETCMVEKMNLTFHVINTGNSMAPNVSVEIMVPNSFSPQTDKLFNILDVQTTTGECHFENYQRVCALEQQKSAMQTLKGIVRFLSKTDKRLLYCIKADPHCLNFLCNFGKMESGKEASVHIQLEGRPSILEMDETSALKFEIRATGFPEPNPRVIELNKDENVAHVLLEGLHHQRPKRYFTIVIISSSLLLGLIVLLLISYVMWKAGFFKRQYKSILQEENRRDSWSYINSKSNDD
Chain of Beta-adrenergic receptor kinase 1 (Homo sapiens) (P25098 whole entry, looked up): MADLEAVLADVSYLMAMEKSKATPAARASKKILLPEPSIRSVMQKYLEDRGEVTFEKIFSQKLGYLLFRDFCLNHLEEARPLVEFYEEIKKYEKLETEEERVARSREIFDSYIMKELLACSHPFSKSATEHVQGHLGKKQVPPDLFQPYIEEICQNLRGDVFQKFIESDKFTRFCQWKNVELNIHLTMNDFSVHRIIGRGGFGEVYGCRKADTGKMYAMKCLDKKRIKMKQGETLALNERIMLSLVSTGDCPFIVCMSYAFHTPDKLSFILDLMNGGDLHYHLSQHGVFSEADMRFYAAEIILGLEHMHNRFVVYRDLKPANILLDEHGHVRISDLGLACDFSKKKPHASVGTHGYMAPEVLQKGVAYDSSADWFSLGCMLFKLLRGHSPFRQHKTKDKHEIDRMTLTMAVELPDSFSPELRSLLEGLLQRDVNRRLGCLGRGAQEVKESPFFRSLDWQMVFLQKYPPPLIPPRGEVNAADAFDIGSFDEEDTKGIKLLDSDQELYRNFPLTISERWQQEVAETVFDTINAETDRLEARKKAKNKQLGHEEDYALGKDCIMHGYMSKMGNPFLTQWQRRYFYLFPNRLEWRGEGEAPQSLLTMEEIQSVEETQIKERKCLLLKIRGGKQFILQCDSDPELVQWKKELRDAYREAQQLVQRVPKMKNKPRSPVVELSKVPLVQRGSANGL
Chain of Beta-2 adrenergic receptor (Homo sapiens) (P07550 whole entry, looked up): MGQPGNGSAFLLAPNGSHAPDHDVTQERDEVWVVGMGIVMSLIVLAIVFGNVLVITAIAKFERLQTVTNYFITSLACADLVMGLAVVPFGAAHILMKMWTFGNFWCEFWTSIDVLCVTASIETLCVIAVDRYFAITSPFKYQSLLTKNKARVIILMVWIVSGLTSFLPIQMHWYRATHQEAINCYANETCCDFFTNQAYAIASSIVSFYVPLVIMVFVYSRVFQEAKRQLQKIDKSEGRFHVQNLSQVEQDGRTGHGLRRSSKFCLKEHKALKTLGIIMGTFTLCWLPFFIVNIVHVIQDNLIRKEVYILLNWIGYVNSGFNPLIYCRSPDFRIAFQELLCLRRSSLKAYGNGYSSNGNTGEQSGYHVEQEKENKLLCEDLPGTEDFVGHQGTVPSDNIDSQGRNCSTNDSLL
Chain of ATP-binding cassette sub-family B member 6 (Homo sapiens) (Q9NP58 whole entry, looked up): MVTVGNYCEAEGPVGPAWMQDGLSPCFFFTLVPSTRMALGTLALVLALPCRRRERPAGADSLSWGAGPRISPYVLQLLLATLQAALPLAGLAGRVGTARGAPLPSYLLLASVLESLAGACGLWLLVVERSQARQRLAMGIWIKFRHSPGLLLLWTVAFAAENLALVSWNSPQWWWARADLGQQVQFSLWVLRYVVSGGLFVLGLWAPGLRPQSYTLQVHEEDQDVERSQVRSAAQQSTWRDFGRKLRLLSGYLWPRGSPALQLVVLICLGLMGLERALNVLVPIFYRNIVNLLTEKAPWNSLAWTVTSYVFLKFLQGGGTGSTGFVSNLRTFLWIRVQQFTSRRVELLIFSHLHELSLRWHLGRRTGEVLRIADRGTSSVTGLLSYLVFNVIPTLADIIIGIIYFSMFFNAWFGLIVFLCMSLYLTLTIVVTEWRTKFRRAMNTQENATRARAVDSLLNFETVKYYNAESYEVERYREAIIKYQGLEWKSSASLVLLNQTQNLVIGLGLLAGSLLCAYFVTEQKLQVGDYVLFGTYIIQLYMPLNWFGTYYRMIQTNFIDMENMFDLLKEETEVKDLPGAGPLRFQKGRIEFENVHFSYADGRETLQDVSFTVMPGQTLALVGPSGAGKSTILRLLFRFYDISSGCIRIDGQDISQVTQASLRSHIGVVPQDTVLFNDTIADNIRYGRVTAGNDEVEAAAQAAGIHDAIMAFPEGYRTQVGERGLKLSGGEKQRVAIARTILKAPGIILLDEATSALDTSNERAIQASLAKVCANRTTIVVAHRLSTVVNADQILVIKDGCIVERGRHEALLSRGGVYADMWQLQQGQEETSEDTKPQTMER

SMILES	percent of DMSO control GFP [1]	GFP response vs DMSO [2]	percent response of DMSO control [3]	GFP response vs DMSO [4]	GFP response, % of DMSO [5]	double positive events [6]	vesicle binding response [6]	inhibition [7]	superoxide response (% of plate) [8]	aptamer binding inhibition [9]	response [10]	inhibition [11]	response [12]	binding (% of control) [13]	efflux inhibition (fraction of control) [14]	inhibition [15]	differentiation response [16]
CC(C)C12CN3CC(C(C)C)(CN(C1)C3c1ccccc1)C2O (stereo not drawn)	98.9% (inactive)	101% (inactive)	101% (inactive)	101% (inactive)	109% (inactive)	63.9%	110% (inactive)	14.2% (inactive)	99.3% (inactive)	6% (inactive)	-12.3% (inactive)	8.13% (inactive)	-11% (inactive)	104% (inactive)	-0.09 (inactive)	6% (inactive)	-0.06% (inactive)
CSCC[C@H](NC(=O)Nc1ccc(C)cc1C)C(=O)O	99.3% (inactive)	103% (inactive)	99.6% (inactive)	95.7% (inactive)	96.5% (inactive)	56.7%	178% (inactive)	3.67% (inactive)	101% (inactive)	6% (inactive)	3.91% (inactive)	6.83% (inactive)	-0.26% (inactive)	94.5% (inactive)	-0.17 (inactive)	7% (inactive)	-7.2% (inactive)
CCc1cc(C(N)=S)ccn1	99.5% (inactive)	104% (inactive)	104% (inactive)	99.1% (inactive)	107% (inactive)	63.7%	166% (inactive)	9.63% (inactive)	97.7% (inactive)	4% (inactive)	-4.68% (inactive)	4.47% (inactive)	-4.94% (inactive)	101% (inactive)	0.12 (inactive)	1% (inactive)	-8.96% (inactive)
CC(C)=CCC/C(C)=C/CC/C(C)=N/O	97.4% (inactive)	115% (inactive)	91% (inactive)	108% (inactive)	93.5% (inactive)	59.7%	199% (inactive)	6.4% (inactive)	97.4% (inactive)	4% (inactive)	3.47% (inactive)	-1.05% (inactive)	-1.49% (inactive)	103% (inactive)	0.08 (inactive)	-63% (inactive)	-2.4% (inactive)
O=c1c(-c2ccccc2)c(O)c2cccc3c2n1CCC3	99.7% (inactive)	104% (inactive)	95.7% (inactive)	132% (inactive)	103% (inactive)	61.2%	186% (inactive)	1.44% (inactive)	108% (inactive)	-3% (inactive)	-27.7% (inactive)	-7.94% (inactive)	0.3% (inactive)	101% (inactive)	-0.09 (inactive)	1% (inactive)	-12.9% (inactive)
O=C(Nc1ccc(C(=O)NC2CCCCC2)cc1)c1cccnc1	99.5% (inactive)	101% (inactive)	107% (inactive)	119% (inactive)	105% (inactive)	57.6%	232% (inactive)	-0.43% (inactive)	113% (inactive)	1% (inactive)	-3.04% (inactive)	-15.9% (inactive)	1.36% (inactive)	95.1% (inactive)	-0.17 (inactive)	13% (inactive)	-4% (inactive)
CC1(C)Cc2nc3sc4c(=O)n(CC(N)=O)cnc4c3cc2CO1	90.9% (inactive)	134% (inactive)	115% (inactive)	73.2% (inactive)	82.2% (inactive)	67.5%	159% (inactive)	3.55% (inactive)	102% (inactive)	10% (inactive)	-4.57% (inactive)	12.8% (inactive)	-2.49% (inactive)	97% (inactive)	0.41 (inactive)	14% (inactive)	-9.01% (inactive)
C=CCOc1ccc(C(=O)CC)cc1OC	102% (inactive)	105% (inactive)	104% (inactive)	106% (inactive)	98.6% (inactive)	60%	174% (inactive)	8.29% (inactive)	103% (inactive)	1% (inactive)	2.91% (inactive)	-8.48% (inactive)	9.51% (inactive)	106% (inactive)	0.03 (inactive)	-4% (inactive)	-6.03% (inactive)
O=C1CCCN1C(=O)CCC(=O)N1CCCC1=O	107% (inactive)	95.1% (inactive)	109% (inactive)	87.4% (inactive)	106% (inactive)	62.6%	235% (inactive)	-11.9% (inactive)	96.9% (inactive)	0% (inactive)	-7.65% (inactive)	-9.79% (inactive)	-1.12% (inactive)	95.6% (inactive)	-0.1 (inactive)	-2% (inactive)	2.2% (inactive)
O=C(/C=C/c1c[nH]c2ccccc12)c1cccc2ccccc12	106% (inactive)	103% (inactive)	92.9% (inactive)	132% (inactive)	94.9% (inactive)	61.4%	336% (inactive)	-72.8% (inactive)	94% (inactive)	2% (inactive)	63.6% (active)	-4.72% (inactive)	-1.5% (inactive)	100% (inactive)	0.19 (inactive)	6% (inactive)	-12% (inactive)
CCCC(=O)O[C@]1(C(=O)COC(C)=O)CC[C@H]2[C@@H]3C[C@H](F)C4=CC(=O)C=C[C@]4(C)[C@@]3(F)[C@@H](O)C[C@@]21C	96.9% (inactive)	114% (inactive)	109% (inactive)	107% (inactive)	103% (inactive)	60.2%	1090% (inactive)	-13.2% (inactive)	112% (inactive)	3% (inactive)	4.32% (inactive)	24.1% (inactive)	-0.33% (inactive)	105% (inactive)	-0.06 (inactive)	2% (inactive)	1.93% (inactive)
Cc1ccc2c(c1)c1c3n2CCCN(Cc2ccccc2)C3CCC1 (stereo not drawn)	100% (inactive)	104% (inactive)	105% (inactive)	103% (inactive)	92.5% (inactive)	77.6%	490% (inactive)	-27.7% (inactive)	81.8% (inactive)	0% (inactive)	14.8% (inactive)	-2.35% (inactive)	-2.93% (inactive)	102% (inactive)	0.33 (inactive)	6% (inactive)	8.8% (inactive)
COc1ccc(CN(CCC(c2ccccc2)c2ccc(OC(C)C)cc2)C(=O)CCl)cc1OC (stereo not drawn)	101% (inactive)	98.3% (inactive)	107% (inactive)	98% (inactive)	99.7% (inactive)	65.9%	249% (inactive)	-3.57% (inactive)	94.5% (inactive)	4% (inactive)	-6.05% (inactive)	-14.7% (inactive)	0.92% (inactive)	93% (inactive)	-0.2 (inactive)	6% (inactive)	13.9% (inactive)
COc1ccc(OC(C)C(=O)Nc2ccc([N+](=O)[O-])cc2)cc1 (stereo not drawn)	102% (inactive)	107% (inactive)	99.7% (inactive)	114% (inactive)	97.5% (inactive)	65.7%	249% (inactive)	0.25% (inactive)	103% (inactive)	-3% (inactive)	1.65% (inactive)	-7.72% (inactive)	3.86% (inactive)	103% (inactive)	-0.21 (inactive)	5% (inactive)	13% (inactive)
Cc1ccc(C)c(OCCCC(C)(C)C(=O)O)c1	98% (inactive)	97.2% (inactive)	95.4% (inactive)	122% (inactive)	89.6% (inactive)	62.8%	203% (inactive)	-0.45% (inactive)	104% (inactive)	4% (inactive)	-7.3% (inactive)	-6.6% (inactive)	4.38% (inactive)	96.4% (inactive)	0.05 (inactive)	10% (inactive)	6.11% (inactive)
COc1ccc(C2C(C(=O)c3ccco3)=C(O)C(=O)N2CC2CCCO2)cc1 (stereo not drawn)	102% (inactive)	105% (inactive)	104% (inactive)	99.3% (inactive)	95.3% (inactive)	62.9%	351% (inactive)	-7.72% (inactive)	105% (inactive)	3% (inactive)	-3.98% (inactive)	25.3% (inactive)	-4.81% (inactive)	98.9% (inactive)	0.05 (inactive)	3% (inactive)	-5.62% (inactive)
O=C(O)c1ccc(OCCn2ccnc2)cc1	103% (inactive)	95.6% (inactive)	106% (inactive)	93.7% (inactive)	112% (inactive)	66.1%	173% (inactive)	9.63% (inactive)	91.6% (inactive)	-2% (inactive)	-0.04% (inactive)	-0.39% (inactive)	2.25% (inactive)	101% (inactive)	0.36 (inactive)	16% (inactive)	2.74% (inactive)
Cc1ccc2c(c1)C(CCN)C(=O)N2Cc1ccccc1 (stereo not drawn)	102% (inactive)	104% (inactive)	109% (inactive)	96% (inactive)	101% (inactive)	66.6%	234% (inactive)	-6.68% (inactive)	106% (inactive)	-4% (inactive)	-2.03% (inactive)	8.79% (inactive)	0.57% (inactive)	94.5% (inactive)	-0.14 (inactive)	1% (inactive)	-2.69% (inactive)
COc1cccc2c(O)cc(=O)n(C)c12	96.9% (inactive)	111% (inactive)	96.7% (inactive)	116% (inactive)	100% (inactive)	61.5%	169% (inactive)	3.67% (inactive)	98.4% (inactive)	-1% (inactive)	5.82% (inactive)	25% (inactive)	-5.16% (inactive)	101% (inactive)	-0.17 (inactive)	4% (inactive)	-21.6% (inactive)
